Assay results published in the supplement of paper PMC6522484.
± gives the standard deviation of the averaged measurements.

How the values were obtained:
[1] = test system: DLD1; test: cell viability (CellTiter-Glo) relative to plate median (fraction of plate median); higher = more viable cells; conditions: 5 µM; treatment time 24 h; reporter: 7TFP
How it was run: (§1)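 Stable lentiviral TCF/Wnt firefly luciferase reporters (7TFP or TCF4/Wnt) were present in the colorectal cancer cell lines used. These cells received library compounds at a final 5 µM for 24 h, and parallel plates were read for firefly luciferase or CellTiterGlo luminescence. Each well was normalised to the plate median, and the value reported is the mean of two independent replicates.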

[2] = test system: HCT116; test: as above; conditions: 5 µM; treatment time 24 h; reporter: TCF4/Wnt
How it was run: as §1

[3] = test system: SW480; test: as above; conditions: 5 µM; treatment time 24 h; reporter: 7TFP
How it was run: as §1

[4] = test system: DLD1; test: TCF/Wnt firefly luciferase reporter signal relative to plate median (fraction of plate median); higher = higher Wnt reporter signal; conditions: 5 µM; treatment time 24 h; reporter: 7TFP
How it was run: as §1

[5] = test system: SW480; test: as above; conditions: 5 µM; treatment time 24 h; reporter: 7TFP
How it was run: as §1

SMILES | cell viability [1] | cell viability [2] | cell viability [3] | TCF/Wnt firefly luciferase reporter signal [4] | TCF/Wnt firefly luciferase reporter signal [5]
Cc1cccc(C)c1NC(=O)C1CCCCN1C (stereo not given) | 1 ± 0.078 | 0.959 ± 0.1 | 0.971 ± 0.035 | 1.05 ± 0.035 | 1.04 ± 0.12
COC1=CC(=O)C(C(=O)c2ccccc2)=CC1=O | 0.965 ± 0.015 | 0.991 ± 0.028 | 0.975 ± 0.028 | 1.03 ± 0.09 | 1.04 ± 0.063
C=C(C)[C@@H]1CC[C@]2(C(=O)O)CC[C@]3(C)[C@H](C[C@H]4OC(=O)C[C@@H](O)[C@]5(C)[C@@H]4[C@@]3(C)CC[C@H]5C(=C)C)[C@@H]12 [Chiisanogenin (12)] | 0.9945 ± 0.00071 | 1.02 ± 0.12 | 0.968 ± 0.023 | 1.11 ± 0.028 | 1.12 ± 0.028
CCC1(C)CC(=O)NC1=O (stereo not given) | 0.932 ± 0.018 | 1.09 ± 0.021 | 1 ± 0.022 | 1.15 ± 0.11 | 0.865 ± 0.0092
CCCCCCc1ccc(O)cc1O.Nc1c2ccccc2nc2ccccc12 | 1.03 ± 0.056 | 0.829 ± 0.0071 | 1.1 ± 0.057 | 1.98 ± 0.34 | 0.848 ± 0.045
COc1ccc(-c2cc(=O)c3c(OC)c(OC)c(OC)c(OC)c3o2)cc1OC | 0.9 ± 0.064 | 0.914 ± 0.059 | 1.04 ± 0.067 | 0.951 ± 0.034 | 0.992 ± 0.011
O=C(O)CCCCCCCC(=O)O | 1.01 ± 0.014 | 1.11 ± 0.11 | 1.09 ± 0.021 | 1.16 ± 0.13 | 1.01 ± 0.084
CCCCC[C@H](CC(=O)O)C(=O)O | 0.996 ± 0.091 | 0.953 ± 0.095 | 0.974 ± 0.03 | 1.15 ± 0.085 | 1.03 ± 0.021
O=c1oc(CO)c(CO)c2cccc(O)c12 [8-hydroxy-3,4-bis-(hydroxymethyl)-isocumarin] | 0.91 ± 0.03 | 0.981 ± 0.098 | 0.967 ± 0.038 | 1.09 ± 0.092 | 1.05 ± 0.057
CC(C)(C)NCC(O)c1cc(O)cc(O)c1 (stereo not given) | 1.045 ± 0.0071 | 1.02 ± 0.061 | 1.09 ± 0.028 | 0.999 ± 0.03 | 1.03 ± 0.13
N[C@@H](C(=O)O)[C@@H](O)[C@H](O)[C@H](O)CO | 0.989 ± 0.073 | 0.95 ± 0.021 | 1.01 ± 0.02 | 1 ± 0.14 | 0.996 ± 0.034
CCOc1ccc2c(c1)C(C)=CC(C)(C)N2 | 1 ± 0.071 | 0.91 ± 0.09 | 1.01 ± 0.035 | 0.775 ± 0.12 | 0.899 ± 0.056
COc1ccc(C(=O)c2ccccc2)c(O)c1 | 1.04 ± 0.042 | 1.185 ± 0.0071 | 1.01 ± 0.016 | 0.8625 ± 0.0064 | 1.05 ± 0.028
C#CCCCCCCCCCCCc1ccco1 | 0.997 ± 0.033 | 1.03 ± 0.014 | 1.075 ± 0.0071 | 1.145 ± 0.0071 | 0.953 ± 0.096
NC(N)=O | 1.03 ± 0.014 | 0.988 ± 0.088 | 0.999 ± 0.044 | 0.898 ± 0.0028 | 0.934 ± 0.076
